# Screens from PubChem.
# This is one part of a sample in which hits are shown more often than they occur.
# CBX7 inh – CBX7 chromodomain binding inhibitors, primary screen, biochemical, AlphaScreen; normalised signal (fraction of DMSO) (test concentration not listed); 66,000 compounds, 1.1% hits; Chromobox protein homolog 7 (Homo sapiens), O95931; AlphaScreen His6-CBX7 / biotin-H3K27me3 peptide binding; hits give low values; in the data active = normalised signal below about 0.5
# Target sequence (O95931 whole entry, looked up): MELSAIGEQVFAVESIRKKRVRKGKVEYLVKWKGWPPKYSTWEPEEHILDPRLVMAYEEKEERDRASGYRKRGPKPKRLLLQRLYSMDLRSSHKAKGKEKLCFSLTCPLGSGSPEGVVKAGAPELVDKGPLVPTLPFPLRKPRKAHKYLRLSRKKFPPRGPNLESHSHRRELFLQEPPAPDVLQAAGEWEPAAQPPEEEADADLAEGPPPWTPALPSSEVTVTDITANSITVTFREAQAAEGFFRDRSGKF
# Hits are given with their value; n = inactive.
SMILES,CBX7 inh
COCc1nnc(NC(=O)c2ccc(S(=O)(=O)N(C)Cc3ccccc3)cc2)o1,n
NC(=O)c1oc2ccccc2c1NC(=O)c1ccc(S(=O)(=O)N2CCCC2)cc1,n
O=C(Nc1cccnc1Cl)c1cc(-c2ccc3c(c2)OCO3)on1,n
COc1ccc(-c2nc(-c3cccs3)c(-c3cccs3)[nH]2)cc1OC,0.446
CC(C(=O)NC1CCCC1)C1Sc2ccccc2NC1=O (configuration not stated),n
CCCN1C(=O)C(O)(CC(=O)c2ccc(C(C)C)cc2)c2cc(Br)ccc21 (configuration not stated),0.14
Cc1ccc(Nc2c(-c3ccccn3)nc3cccc(C)n23)cc1,0.0014
CCCCNC(=O)c1nn2c(C(F)(F)F)cc(-c3cccs3)nc2c1Cl,n
Cc1c(C(=O)Nc2ccc(C(N)=O)cc2)sc2nc(-c3ccc(F)cc3)cn12,n
Cc1ccc(Nc2c(-c3cccc(Br)c3)nc3cc(C)ccn23)cc1,n
O=C(O)c1ccccc1OCC(O)Cn1cnc2ccccc21 (configuration not stated),n
CCCN(CCC)S(=O)(=O)c1ccc(C(=O)Nc2nnc(-c3ccccc3Cl)o2)cc1,n
Cc1ccc(C)c(-c2csc(Nc3ccc(F)cc3)n2)c1,n
Cn1cnc(S(=O)(=O)NCc2ccccc2)c1,n
Cc1cccc(NC(=O)CSc2nccn2-c2ccccc2)c1C,n
Cc1cc(C)c(OCC(O)Cn2cnc3ccccc32)c(C)c1 (configuration not stated),0.48
Cc1ccc(C)c(NC(=O)CSc2nccn2-c2cccc(Cl)c2)c1,n
CC1CCN(C2=Nc3ccc(NC(=O)c4ccccc4F)cc3C(C)C2)CC1 (configuration not stated),n
CCOC(=O)c1cnc2c(Cl)cccc2c1Nc1ccc(OCC)cc1,n
Cc1nnc(NC(=O)c2ccc(S(=O)(=O)N3CCCCC3)cc2)o1,0.021
CCN(CCCNC(=O)c1cc(-c2cccnc2)nc2ccccc12)c1ccccc1,n
CCOc1ccc(C2C(N3C(=O)c4ccccc4C3=O)C(=O)N2c2ccc(Br)c(C)c2)cc1 (configuration not stated),n
COc1ccc(CCNC(=O)CCn2nc(-c3ccc(C)cc3)ccc2=O)cc1OC,n
Cc1nnc(NC(=O)c2ccc(S(=O)(=O)N(C)C)cc2)o1,0.012
COc1ccc(N2CCN(c3oc(COc4ccccc4OC)nc3C#N)CC2)cc1,n
SMILES,CBX7 inh
COc1ccc(-c2nnc(NC(=O)c3ccc(S(=O)(=O)N(C)C)cc3)o2)c(OC)c1,n
COC(=O)CNc1c(-c2ccccn2)nc2ccccn12,0.281
CCOC(=O)N1CCc2c(sc(NCc3ccncc3)c2C(=O)Nc2cc(OC)ccc2OC)C1,n
COc1cc(Cl)c(S(=O)(=O)NCCc2c(C)[nH]c3ccc(C)cc23)cc1Cl,n
Cc1ccccc1C(=O)Nc1sc2c(c1C(=O)NC(C)c1ccccc1)CCC(C)C2 (configuration not stated),n
COc1ccc(OC)c(CN2CCN(Cc3ccc4ccccc4c3)CC2)c1,n
COc1ccc(-n2cnc3cc(NCc4ccccc4OC)ccc32)cc1,0.31
Cc1ccn2c(Nc3ccc(F)cc3)c(-c3ccccn3)nc2c1,0
O=C1CN(C(=O)COc2ccccc2)C(c2ccccc2)c2cc(Cl)ccc2N1 (configuration not stated),n
Cc1ccc(-c2ccc(=O)n(CC(=O)N3CCN(c4ccccc4)CC3)n2)cc1,n
Cc1oc(-c2ccc(Cl)cc2)nc1CN1CCCC(C(=O)NCc2ccccc2Cl)C1 (configuration not stated),n
COc1ccc(-c2nc(-c3ccccc3)c(-c3cccs3)[nH]2)cc1OC,n
Oc1ccc(Nc2nc(-c3ccccc3Cl)nc3ccccc23)cc1,n
O=C(CC1Sc2ccccc2NC1=O)Nc1ccc2c(c1)OCCO2 (configuration not stated),n
CCC1CCCCN1C(=O)c1c[nH]c2ccc(S(=O)(=O)N(C)c3ccc(C(C)C)cc3)cc2c1=O (configuration not stated),n
CCOC(=O)c1cnc2ccc(OCC)cc2c1N1CCN(C)CC1,n
CC(=O)Nc1ccc(Oc2cc([N+](=O)[O-])cc3c2C(=O)Nc2ccccc2O3)cc1,n
O=c1oc2ccccc2cc1-c1nnc(-c2ccccc2O)o1,n
O=C1CC(N2CCN(c3ncccn3)CC2)C(=O)N1c1cccc(Br)c1 (configuration not stated),n
Cc1cccc2c1-c1sc(C(=O)NCCc3ccc(S(N)(=O)=O)cc3)cc1CO2,n
CCC1Oc2ccccc2N(CC(=O)NCCc2ccc(Cl)cc2)C1=O (configuration not stated),n
COc1ccccc1NCC(O)Cn1c2ccc(Br)cc2c2cc(Br)ccc21 (configuration not stated),n
COc1ccc(CNc2ccc3c(c2)ncn3-c2ccc(C)cc2)cc1,0.27
NC(=O)c1oc2ccccc2c1NC(=O)c1ccc(S(=O)(=O)N2CCCCC2)cc1,n
Cc1ccn2c(Nc3ccc(C(C)C)cc3)c(-c3ccsc3)nc2c1,n
SMILES,CBX7 inh
Cc1cccc(NCC(O)Cn2c(C)c(C)c3ccccc32)c1 (configuration not stated),0.474
Cc1ccc(C)c(-c2[nH]c(-c3ccc(C(=O)O)cc3)nc2-c2ccccc2)c1,n
CCCC(O)(CCN1CCCCCC1)c1ccccc1 (configuration not stated),n
COc1cccc(CNC(=O)c2ccc(CNc3c(N4CCC(C)CC4)c(=O)c3=O)cc2)c1,n
COc1ccc(-n2nc(C(=O)Nc3cc(Cl)c(OC)cc3OC)c3ccccc3c2=O)c(OC)c1,n
COc1ccc(-c2nc(-c3cccs3)c(-c3cccs3)[nH]2)cc1,n
COc1ccc(-n2nc(C(=O)NCc3ccccc3OC)c3ccccc3c2=O)cc1,n
O=C(CN1C(=O)CSc2ncccc21)NCC1CCCO1 (configuration not stated),n
N#Cc1nc(COc2ccc(Br)cc2)oc1N1CCCC1,0.468
CCOc1ccc(S(=O)(=O)c2cn(Cc3ccccc3Cl)c3ccc(OC)cc3c2=O)cc1,n
COc1ccc(-c2nnc(NC(=O)c3ccc(S(=O)(=O)N4CCCC(C)C4)cc3)o2)cc1 (configuration not stated),n
CCc1ccc2oc(-c3ccc(NC(=O)c4cc(OC)cc(OC)c4)cc3)nc2c1,n
Cc1cccc2nc(-c3cccs3)c(Nc3ccc4c(c3)OCCO4)n12,n
O=C(C1CCC1)N1CCc2cc(S(=O)(=O)N3CCC(Cc4ccccc4)CC3)ccc21,n
CC1CCCN(S(=O)(=O)c2ccc(C(=O)Nc3nnc(C4CC4)o3)cc2)C1 (configuration not stated),n
CC(C)c1ccc(NC(=O)C(c2ccc3c(c2)OCO3)N2CCc3ccccc32)cc1 (configuration not stated),n
COc1ccccc1NC(=O)C1CCCN(S(=O)(=O)c2cccc3cccnc23)C1 (configuration not stated),n
Cc1nc2ncnn2c(C)c1CCC(=O)N1CCC(Cc2ccccc2)CC1,n
Cc1ccc(C)c2[nH]c(=O)c(CCNC(=O)c3ccccc3C(F)(F)F)cc12,n
Cc1cc(C)n(-c2nc3ccccc3nc2Nc2ccc(F)cc2)n1,n
COc1ccccc1CNC(=O)c1ccc2c(c1)N(Cc1ccccc1)CCS2,n
Cc1cc2ncn(CC(O)COC3CCCCC3)c2cc1C (configuration not stated),0.0441
Oc1ccc(-c2nc(-c3ccc(-c4ccccc4)cc3)c(-c3ccc(-c4ccccc4)cc3)[nH]2)cc1,n
